Assay results as given in PubChem BioAssay (NCATS).
A number with no mark means an inactive call. Records with an inconclusive call do not appear. A call without a number means that no potency is given here. Active and inactive are the calls of the source. Calls come from the whole dose curve; as a rule, active = well fitted curve in the direction sought with a large enough effect; inconclusive = small, poorly fitted or top-dose-only effect, or another doubt; inactive = no such curve, though single readings can be large; an effect the other way counts as inactive or inconclusive.

Assays:
[1] = target: Voltage-gated inwardly rectifying potassium channel KCNH2 (Homo sapiens) (UniProt Q12809); assay: qHTS Assay for Small Molecule Inhibitors of the Human hERG Channel Activity (AID 588834);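 note: lower thallium flux fluorescence means stronger hERG block; nearly all actives have a fitted effect of over 50% in size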; note: potency is the fitted concentration of half-maximal effect
Outline: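 hERG-BacMam U2OS, 2000 cells/well; 0.7X FluxOR loading 1 hr RT dark; cpd ~10 min 37 °C; stim buffer; FDSS fluorescence 2 min @ 1 s; AC50 Hill fit.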

[2] = target: Glutaminase kidney isoform, mitochondrial (Homo sapiens) (UniProt O94925); assay: qHTS for Inhibitors of Glutaminase (GLS): LOPAC Validation (AID 624146); note: nearly all actives have a fitted effect of over 60% in size; note: potency is the fitted concentration of half-maximal effect
Outline: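 hKGA; 45 mM KH2PO4 pH 8.2 + 0.02% Tween-20; cpd via pin tool; 1 mM Gln soln; GluOx/HRP/Amplex Red; RT 30 min; fluor. t0 & final.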

[3] = qHTS of Trypanosoma Brucei Inhibitors: LOPAC Validation (AID 624147)
Outline: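 In this concentration-response screen, enzyme-free wells defined baseline while DMSO plates tracked drift. Each reaction combined TbPYK, substrate, compound and 130 uM ADP for 45 min at room temperature. Kinase-Glo Plus luminescence gave the signal.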

[4] = target: Glucagon-like peptide 1 receptor (Homo sapiens) (UniProt P43220); assay: qHTS of GLP-1 Receptor Agonists: LOPAC Validation (AID 624148);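 note: higher luminescence signal means agonism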
Outline: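 HEK293 cells stably co-expressing GLP-1R and a cAMP-responsive luciferase reporter, plated 12 hours before compound, then incubated 4-6 hr at 37 deg C. Luminescence read 12 min after detection reagent.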

[5] = qHTS of Nrf2 Activators: LOPAC Validation (AID 624149); note: potency is the fitted concentration of half-maximal effect
Outline: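 ARE reporter activation measured in AREc32 firefly luciferase cells after 24 hr compound exposure; Steady-Glo luminescence.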

[6] = HTS Assay for Allosteric Antagonists of the Human D2 Dopamine Receptor: Hit Validation in HTRF (AID 624455); note: potency is the fitted concentration of half-maximal effect;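 note: stable D1 dopamine receptor cell line scored for blocking the D1 response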
Outline: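 Signal from an HTRF read-out in D1-expressing stable cells gave hit activity as inhibition of the D1 response.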

Chain of Voltage-gated inwardly rectifying potassium channel KCNH2 (Homo sapiens) (Q12809 whole entry, looked up): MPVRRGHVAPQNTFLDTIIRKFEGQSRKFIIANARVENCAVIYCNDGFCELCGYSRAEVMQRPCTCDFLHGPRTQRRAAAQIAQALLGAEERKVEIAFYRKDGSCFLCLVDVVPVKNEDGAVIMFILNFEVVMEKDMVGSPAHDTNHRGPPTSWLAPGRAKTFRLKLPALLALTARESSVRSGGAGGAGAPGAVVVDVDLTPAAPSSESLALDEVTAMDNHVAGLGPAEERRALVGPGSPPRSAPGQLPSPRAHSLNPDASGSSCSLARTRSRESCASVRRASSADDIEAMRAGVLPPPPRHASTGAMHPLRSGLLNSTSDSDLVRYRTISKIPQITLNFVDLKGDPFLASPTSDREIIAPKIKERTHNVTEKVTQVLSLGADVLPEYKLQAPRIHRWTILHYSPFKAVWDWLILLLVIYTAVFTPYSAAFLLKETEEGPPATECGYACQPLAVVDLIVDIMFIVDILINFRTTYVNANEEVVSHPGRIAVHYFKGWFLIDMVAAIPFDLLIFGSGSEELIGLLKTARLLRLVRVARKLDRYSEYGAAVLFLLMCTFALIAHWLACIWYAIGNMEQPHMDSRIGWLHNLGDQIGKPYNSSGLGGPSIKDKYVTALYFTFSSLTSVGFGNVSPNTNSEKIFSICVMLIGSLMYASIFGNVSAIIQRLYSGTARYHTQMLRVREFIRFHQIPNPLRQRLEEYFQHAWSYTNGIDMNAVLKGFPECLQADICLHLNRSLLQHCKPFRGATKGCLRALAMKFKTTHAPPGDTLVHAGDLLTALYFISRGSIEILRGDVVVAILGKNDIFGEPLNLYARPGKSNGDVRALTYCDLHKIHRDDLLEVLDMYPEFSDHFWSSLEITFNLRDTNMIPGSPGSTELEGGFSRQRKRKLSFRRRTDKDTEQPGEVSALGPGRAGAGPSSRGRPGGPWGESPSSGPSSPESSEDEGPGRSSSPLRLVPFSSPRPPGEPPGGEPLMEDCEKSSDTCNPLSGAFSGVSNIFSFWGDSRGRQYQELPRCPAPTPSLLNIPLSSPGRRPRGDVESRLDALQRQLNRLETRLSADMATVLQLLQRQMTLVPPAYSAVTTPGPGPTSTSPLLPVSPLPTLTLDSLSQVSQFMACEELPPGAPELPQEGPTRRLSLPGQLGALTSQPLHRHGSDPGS
Chain of Glutaminase kidney isoform, mitochondrial (Homo sapiens) (O94925 whole entry, looked up, canonical isoform): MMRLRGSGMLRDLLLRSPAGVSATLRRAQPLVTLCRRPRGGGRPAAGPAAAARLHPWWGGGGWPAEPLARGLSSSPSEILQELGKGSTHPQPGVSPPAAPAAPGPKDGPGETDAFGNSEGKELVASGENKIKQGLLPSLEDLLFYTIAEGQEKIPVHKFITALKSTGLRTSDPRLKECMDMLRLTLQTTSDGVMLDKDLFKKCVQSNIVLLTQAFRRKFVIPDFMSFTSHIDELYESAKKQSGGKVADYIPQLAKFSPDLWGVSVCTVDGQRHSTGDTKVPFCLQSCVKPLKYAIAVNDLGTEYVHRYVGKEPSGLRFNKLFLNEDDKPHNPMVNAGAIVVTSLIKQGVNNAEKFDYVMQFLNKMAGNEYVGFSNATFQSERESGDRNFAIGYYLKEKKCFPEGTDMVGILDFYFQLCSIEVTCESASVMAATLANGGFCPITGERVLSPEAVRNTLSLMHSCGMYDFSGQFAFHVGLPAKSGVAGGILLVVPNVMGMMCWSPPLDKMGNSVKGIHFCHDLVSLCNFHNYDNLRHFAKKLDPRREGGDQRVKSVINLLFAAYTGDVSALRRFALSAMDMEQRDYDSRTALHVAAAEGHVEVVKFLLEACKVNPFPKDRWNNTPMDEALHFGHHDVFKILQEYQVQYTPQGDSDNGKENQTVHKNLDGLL
Chain of Glucagon-like peptide 1 receptor (Homo sapiens) (P43220 whole entry, looked up): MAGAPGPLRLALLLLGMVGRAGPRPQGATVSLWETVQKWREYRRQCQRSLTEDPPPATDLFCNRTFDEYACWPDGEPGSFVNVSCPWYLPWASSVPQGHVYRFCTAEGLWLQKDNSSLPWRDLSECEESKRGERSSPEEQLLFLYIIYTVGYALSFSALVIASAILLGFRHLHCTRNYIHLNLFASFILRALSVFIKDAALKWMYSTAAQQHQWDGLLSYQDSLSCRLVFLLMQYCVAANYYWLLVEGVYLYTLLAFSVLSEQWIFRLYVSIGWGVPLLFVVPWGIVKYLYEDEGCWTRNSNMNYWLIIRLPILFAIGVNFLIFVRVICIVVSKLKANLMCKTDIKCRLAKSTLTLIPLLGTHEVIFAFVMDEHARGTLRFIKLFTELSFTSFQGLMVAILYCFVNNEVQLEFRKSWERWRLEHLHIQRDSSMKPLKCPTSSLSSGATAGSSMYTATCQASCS

Structure (SMILES)	Potency [1]	Potency [2]	Potency [3]	Potency [4]	Potency [5]	Potency [6]
NC(=O)c1cc[n+](CC2=C(C(=O)O)N3C(=O)[C@@H](NC(=O)[C@@H](c4ccccc4)S(=O)(=O)[O-])[C@H]3SC2)cc1	inactive	inactive	inactive	inactive	inactive	inactive
CNCCNS(=O)(=O)c1cccc2cnccc12	inactive	inactive	inactive	inactive	inactive	inactive
NC(=Nc1ccccc1)NC(=O)c1nc(Cl)c(N)nc1N	14100 nM (active)	inactive	inactive	inactive	inactive	inactive
N=C(N)SCCc1cnc[nH]1	inactive	inactive	inactive	inactive	inactive	inactive
NCCS(=O)O	inactive	inactive	inactive	inactive	inactive	inactive
c1ccc2nc(C3=NCCN3)ccc2c1	inactive	inactive	inactive	inactive	inactive	inactive
CCCCOC(=O)NS(=O)(=O)c1sc(CC(C)C)cc1-c1ccc(Cn2c(CC)nc3c(C)cc(C)nc32)cc1	14100 nM (active)	inactive	inactive	inactive	inactive	inactive
CC[N+](CC)(CC)CC(=O)Nc1c(C)cccc1C	inactive	inactive	inactive	inactive	inactive	inactive
Nc1nc2ccc(Cl)cc2c2nc(-c3ccco3)nn12	inactive	inactive	inactive	inactive	1460 nM (active)	inactive
O=C1C2C=CC=CC2=NC(=S)N1CCN1CCC(=C(c2ccc(F)cc2)c2ccc(F)cc2)CC1 (centres undefined)	316 nM (active)	inactive	inactive	inactive	inactive	inactive
Cc1ccc([N+](=O)[O-])cc1S(=O)(=O)N(C)C	inactive	inactive	inactive	inactive	inactive	inactive
CC(=O)O[C@H]1CC2(C)[C@@H](C[C@@H](O)[C@H]3[C@@]4(C)CC[C@@H](O)[C@@H](C)[C@@H]4CC[C@@]32C)C1=C(CCC=C(C)C)C(=O)O (some centres undefined)	inactive	inactive	inactive	inactive	inactive	inactive
NCCCNCCCCNCCCN	inactive	inactive	inactive	inactive	inactive	4610 nM (active)
N[C@@H](CCC(=O)N[C@H](CSN=O)C(=O)NCC(=O)O)C(=O)O	inactive	inactive	inactive	inactive	inactive	inactive
COc1ccccc1N1CCN(CCCNc2c(C)c(=O)n(C)c(=O)n2C)CC1	inactive	inactive	inactive	inactive	inactive	inactive
CCCn1c(=O)c2[nH]c(-c3ccc(S(=O)(=O)O)cc3)nc2n(CCC)c1=O	inactive	inactive	inactive	inactive	inactive	inactive
N[C@H](C(=O)O)[C@H](O)C(=O)O	inactive	inactive	inactive	inactive	inactive	inactive
N=C(N)SCCN	inactive	inactive	inactive	inactive	inactive	inactive
O=C(O)C1CCNCC1	inactive	inactive	inactive	inactive	inactive	inactive
O=c1cc(O)cc(/C=C/c2ccc(O)c(O)c2)o1	inactive	1120 nM (active)	inactive	inactive	inactive	inactive
N[C@@H](Cc1ccc(O)c(I)c1)C(=O)O	inactive	inactive	inactive	inactive	inactive	inactive
O=C(O)CCC(=O)N1CCCC1C(=O)O (centres undefined)	inactive	inactive	inactive	inactive	inactive	inactive
COc1ccc(CCN(C)CCc2ccc(OC)c(OC)c2)cc1OC	6310 nM (active)	inactive	inactive	inactive	inactive	inactive
COc1cccc(OC)c1OCCNCC1CSc2ccccc2O1 (centres undefined)	1410 nM (active)	inactive	inactive	inactive	inactive	291 nM (active)
Cn1c(=O)c2[nH]c(C3CCCC3)nc2n(C)c1=O	inactive	inactive	inactive	inactive	inactive	inactive
COc1ccc2c(c1)c(CC(=O)O)c(C)n2C(=O)c1ccccc1	inactive	inactive	inactive	inactive	inactive	inactive
NC(N)=NC(N)=Nc1ccccc1	inactive	inactive	inactive	inactive	inactive	inactive
O=C(O)c1ccccc1Nc1ccccc1	inactive	inactive	inactive	inactive	inactive	inactive
NCCCCN	inactive	inactive	inactive	inactive	inactive	inactive
